Data from PubChem BioAssay (EPA / NIEHS).
Activity calls are given as the source filed them. Rule for the calls: active = hit-call score of the fitted dose curve at least 0.9, where 1 is the maximum; inactive = score below 0.9.

Key:
[1] = ATG_DR4_LXR_CIS: Attagene CIS-FACTORIAL HepG2 Assay for human Liver X Receptor (LXR), DR4 submotif (AID 2282929); conditions: HepG2 Attagene DR4 cis-reporter, mRNA transcription; AC50: actives raise or lower the signal unless noted; outcome: actives raise or lower the signal unless noted
In short: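 Transiently transfected HepG2 liver cells; cis-regulated reporters; 24 h dosing. RT-PCR plus CE read-out of reporter mRNA. DMSO baseline, bidirectional curve fitting.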

[2] = biological target: Aryl hydrocarbon receptor (Homo sapiens) (UniProt P35869); experiment: ATG_Ahr_CIS: Attagene CIS-FACTORIAL HepG2 Assay for human Aryl Hydrocarbon Receptor (Ahr) (AID 2282930); conditions: HepG2 AhR cis-factorial reporter transcription; actives raise or lower the signal
In short: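 Endogenous factor activity is tracked through cis-promoter reporter units transfected into HepG2 cells. Transcript levels at 24 h are read by fluorescent RT-PCR and capillary electrophoresis, with activity in either direction scored relative to DMSO.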

[3] = ATG_AP_1_CIS: Attagene CIS-FACTORIAL HepG2 Assay for human Activator Protein 1 (AP-1) (AID 2282931); conditions: HepG2 Attagene cis-factorial AP-1 reporter mRNA; actives raise or lower the signal
In short: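 We transfected HepG2 cells transiently with a set of cis-regulated reporter transcription units, dosed them for 24 h, and quantified reporter mRNA via RT-PCR and capillary electrophoresis, scoring gain or loss of signal relative to DMSO.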

[4] = ATG_AP_2_CIS: Attagene CIS-FACTORIAL HepG2 Assay for human Activator Protein 2 (AP-2) (AID 2282932); conditions: HepG2 AP-2 cis-reporter, Attagene transcription factor profiling; AC50: actives raise or lower the signal unless noted; outcome: actives raise or lower the signal unless noted
In short: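 HepG2 cells transiently transfected with cis-element reporter units and exposed for 24 h. Reporter mRNA measured by RT-PCR, FAM labelling, HpaI digestion and capillary electrophoresis. Changes in either direction fitted relative to DMSO.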

[5] = ATG_BRE_CIS: Attagene CIS-FACTORIAL HepG2 Assay for human Bone Morphogenetic Protein (BMP) Response Element (BRE) (AID 2282933); conditions: HepG2 BMP response element reporter, Attagene transcription factor profiling; actives raise or lower the signal
In short: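 HepG2 cells transiently transfected with multiplexed cis-element reporter units were dosed with chemical for 24 h. Reporter mRNA was measured by RT-PCR with fluorescent labelling, HpaI digestion and capillary electrophoresis; bidirectional fitting relative to DMSO.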

[6] = biological target: Retinoic acid receptor alpha (Homo sapiens) (UniProt P10276); experiment: ATG_DR5_RAR_CIS: Attagene CIS-FACTORIAL HepG2 Assay for human Retinoic Acid Receptor Alpha (RARE), DR5 submotif (AID 2282934); conditions: HepG2 Attagene cis-factorial RARE DR5 reporter, mRNA; actives raise or lower the signal;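 for AC50: reporter responds to endogenous RAR alpha beta and gamma in HepG2 not RARA alone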
In short: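 After 24 h of chemical exposure, transiently transfected HepG2 cells were lysed for total RNA; the DR5-regulated reporter transcript was quantified via RT-PCR and capillary electrophoresis, with activity fitted bidirectionally against DMSO.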

[7] = ATG_E_Box_CIS: Attagene CIS-FACTORIAL HepG2 Assay for human Enhancer Box (E-box) (AID 2282936); conditions: HepG2 E-box cis-reporter transcription, actives raise or lower the signal
In short: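 HepG2 cells transiently transfected with multiplexed cis-element reporter units, dosed 24 h; reporter mRNA quantified by RT-PCR, 6-FAM labelling, HpaI digestion and capillary electrophoresis. E-box (USF1) signal fitted bidirectionally vs DMSO.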

[8] = ATG_M_61_CIS: Attagene CIS-FACTORIAL HepG2 Assay for M61 Transcription Factor (Internal Marker) (AID 2282937); conditions: HepG2 Attagene CIS-FACTORIAL M61 internal marker reporter; actives raise or lower the signal
In short: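 Multiplexed reporter mRNA assay, HepG2 human hepatoma cells, 24 h treatment. Signal: FAM-labelled, HpaI-digested RT-PCR fragments by CE. Fit: bidirectional, baseline DMSO.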

[9] = ATG_EGR_CIS: Attagene CIS-FACTORIAL HepG2 Assay for human Early Growth Response 1 (EGR1) (AID 2282938); conditions: HepG2 Attagene CIS-FACTORIAL EGR reporter mRNA; actives raise or lower the signal
In short: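 Multiplexed cis-reporter system in human hepatoma HepG2 cells, transiently transfected. Cells are dosed for 24 h; reporter transcripts are amplified, fluorescently tagged and sized by capillary electrophoresis, with DMSO as negative control.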

[10] = ATG_M_19_CIS: Attagene CIS-FACTORIAL HepG2 Assay for M19 Transcription Factor (Internal Marker) (AID 2282939); conditions: HepG2 Attagene CIS-FACTORIAL M19 internal marker reporter; actives raise or lower the signal
In short: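 HepG2 cells transiently transfected with cis-regulated multiple reporter transcription units were dosed for 24 h; reporter mRNA was quantified by RT-PCR, 6-FAM primer-extension labelling, HpaI digestion and capillary electrophoresis, with bidirectional fitting against DMSO baseline.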

[11] = ATG_ERE_CIS: Attagene CIS-FACTORIAL HepG2 Assay for Estrogen Response Element (ERE) (AID 2282940); conditions: HepG2 ERE cis-reporter, Attagene RNA transcript; actives raise or lower the signal
In short: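 HepG2 cells transiently transfected with cis-promoter-driven multiplexed reporter transcription units report endogenous TF activity. After 24 h compound exposure, reporter mRNA is quantified by RT-PCR with capillary electrophoresis fluorescence; bidirectional fitting versus DMSO baseline.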

[12] = ATG_Ets_CIS: Attagene CIS-FACTORIAL HepG2 Assay for human Erythroblast Transformation Specific (ETS) (AID 2282941); conditions: HepG2 ETS cis-reporter transcription; AC50: actives raise or lower the signal unless noted; outcome: actives raise or lower the signal unless noted
In short: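 Steps: transfect HepG2 with multiple reporter units; treat compound 24 h; isolate RNA, DNase-treat, reverse-transcribe; PCR-amplify, label with 6-FAM, digest with HpaI; separate by capillary electrophoresis. Activity fitted both directions versus DMSO.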

[13] = ATG_FoxO_CIS: Attagene CIS-FACTORIAL HepG2 Assay for human Forkhead box O (FoxO) (AID 2282943); conditions: HepG2 Attagene cis-reporter, FoxO element, mRNA; actives raise or lower the signal
In short: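 Transfected HepG2 reporter cells exposed to test chemical for 24 h; reporter RNA measured by reverse transcription, PCR and fluorescent capillary electrophoresis; curves fitted for increases and decreases against DMSO.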

[14] = ATG_GATA_CIS: Attagene CIS-FACTORIAL HepG2 Assay for human GATA Binding Protein (AID 2282944); conditions: HepG2 GATA cis-element reporter, Attagene multiplex mRNA; actives raise or lower the signal
In short: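 HepG2 cells transiently transfected with multiplexed cis-element reporter units reflecting endogenous transcription factor activity; reporter mRNA measured after 24 h dosing by RT-PCR, 6-FAM labeling, HpaI digestion and capillary electrophoresis. Bidirectional fitting versus DMSO baseline.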

[15] = ATG_GLI_CIS: Attagene CIS-FACTORIAL HepG2 Assay for human Zinc Finger Protein GLI1 (AID 2282945); conditions: HepG2, Attagene cis-factorial reporter mRNA, GLI element; actives raise or lower the signal
In short: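 Transiently transfected HepG2 cells report endogenous transcription factor activity via cis-element-driven reporter units. After 24 h compound exposure, reporter mRNA was measured by RT-PCR with capillary electrophoresis; bidirectional fitting against DMSO baseline.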

[16] = biological target: Bile acid receptor (Homo sapiens) (UniProt Q96RI1); experiment: ATG_IR1_CIS: Attagene CIS-FACTORIAL HepG2 Assay for human Nuclear Receptor Subfamily 1 Group H Member 4 (NR1H4), IR1 submotif (AID 2282946); conditions: IR1 reporter transcription, actives raise or lower the signal
In short: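 HepG2 cells transiently transfected with multiple cis-promoter-driven reporter units to measure endogenous transcription factor activity; 24 h exposure. Reporter mRNA read by RT-PCR, FAM labelling, HpaI digestion and capillary electrophoresis. Bidirectional fit versus DMSO.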

[17] = ATG_ISRE_CIS: Attagene CIS-FACTORIAL HepG2 Assay for human Interferon Regulatory Factor 1 (IRF1) binding to an Interferon-Stimulated Response Element (ISRE) (AID 2282948); conditions: HepG2 ISRE cis-reporter (Attagene), mRNA transcription readout; actives raise or lower the signal
In short: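 Transfected HepG2 (multiple reporter transcription units, cis elements) dosed 24 h. RNA → oligo(dT) RT → PCR → 6-FAM primer extension → HpaI → CE. DMSO = negative control/baseline.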

[18] = biological target: Transcription factor E2F1 (Homo sapiens) (UniProt Q01094); experiment: ATG_E2F_CIS: Attagene CIS-FACTORIAL HepG2 Assay for human E2F Transcription Factor 1 (AID 2282935); conditions: HepG2 Attagene cis-reporter, E2F reporter RNA transcripts; actives raise or lower the signal
In short: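 Endogenous E2F1 activity read through cis-promoter reporter units transfected into HepG2. After 24 h compound treatment, reporter mRNA measured by RT-PCR, HpaI digestion and capillary electrophoresis. Bidirectional fit versus DMSO.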

[19] = biological target: Hepatocyte nuclear factor 3-beta (Homo sapiens) (UniProt Q9Y261); experiment: ATG_FoxA2_CIS: Attagene CIS-FACTORIAL HepG2 Assay for human Forkhead box A2 (FOXA2) (AID 2282942); conditions: HepG2 cis-reporter transcription factor activity, 24 h; actives raise or lower the signal
In short: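 Multiplexed cis-element reporter assay in transiently transfected HepG2. Twenty-four hours post-dosing, RNA was reverse-transcribed, amplified, FAM-labelled, HpaI-digested and separated by CE. Activity gain or loss relative to DMSO.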

[20] = ATG_GRE_CIS: Attagene CIS-FACTORIAL HepG2 Assay for human Glucocorticoid Response Elements (GRE) (AID 2282947); conditions: HepG2 GRE cis-reporter, Attagene multiplex mRNA; AC50: actives raise or lower the signal unless noted; outcome: actives raise or lower the signal unless noted
In short: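 Transiently transfected HepG2 cells carrying GRE cis-reporter units (endogenous TF activity) dosed 24 h; reporter mRNA quantified by RT-PCR, 6-FAM labelling, HpaI digestion and capillary electrophoresis. Bidirectional fit versus DMSO baseline.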

Measured: AC50

Transcription factor E2F1 (Homo sapiens), sequence (Q01094 whole entry, looked up): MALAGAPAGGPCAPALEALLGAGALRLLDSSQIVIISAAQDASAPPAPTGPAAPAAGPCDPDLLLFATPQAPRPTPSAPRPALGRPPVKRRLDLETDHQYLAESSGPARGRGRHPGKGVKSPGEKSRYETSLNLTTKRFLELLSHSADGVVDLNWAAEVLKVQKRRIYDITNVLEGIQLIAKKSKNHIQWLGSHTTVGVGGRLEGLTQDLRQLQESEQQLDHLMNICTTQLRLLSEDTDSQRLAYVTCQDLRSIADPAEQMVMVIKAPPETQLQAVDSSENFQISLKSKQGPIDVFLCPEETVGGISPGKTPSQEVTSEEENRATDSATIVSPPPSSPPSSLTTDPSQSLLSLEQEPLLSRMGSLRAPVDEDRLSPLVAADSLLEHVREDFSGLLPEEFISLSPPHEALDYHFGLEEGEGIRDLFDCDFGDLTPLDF
Bile acid receptor (Homo sapiens), sequence (Q96RI1 whole entry, looked up): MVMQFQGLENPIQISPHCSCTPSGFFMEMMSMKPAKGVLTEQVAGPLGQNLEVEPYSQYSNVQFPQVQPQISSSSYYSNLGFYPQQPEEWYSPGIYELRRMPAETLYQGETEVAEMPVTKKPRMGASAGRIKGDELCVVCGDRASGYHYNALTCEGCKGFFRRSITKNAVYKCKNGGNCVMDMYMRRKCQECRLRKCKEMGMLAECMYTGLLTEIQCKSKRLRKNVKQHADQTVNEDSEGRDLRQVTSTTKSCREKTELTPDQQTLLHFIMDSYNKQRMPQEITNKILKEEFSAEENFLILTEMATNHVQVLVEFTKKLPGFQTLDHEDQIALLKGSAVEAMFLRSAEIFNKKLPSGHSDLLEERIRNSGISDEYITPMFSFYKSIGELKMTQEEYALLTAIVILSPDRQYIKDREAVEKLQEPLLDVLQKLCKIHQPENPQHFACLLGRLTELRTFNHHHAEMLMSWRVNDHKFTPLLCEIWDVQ
Retinoic acid receptor alpha (Homo sapiens), sequence (P10276 whole entry, looked up): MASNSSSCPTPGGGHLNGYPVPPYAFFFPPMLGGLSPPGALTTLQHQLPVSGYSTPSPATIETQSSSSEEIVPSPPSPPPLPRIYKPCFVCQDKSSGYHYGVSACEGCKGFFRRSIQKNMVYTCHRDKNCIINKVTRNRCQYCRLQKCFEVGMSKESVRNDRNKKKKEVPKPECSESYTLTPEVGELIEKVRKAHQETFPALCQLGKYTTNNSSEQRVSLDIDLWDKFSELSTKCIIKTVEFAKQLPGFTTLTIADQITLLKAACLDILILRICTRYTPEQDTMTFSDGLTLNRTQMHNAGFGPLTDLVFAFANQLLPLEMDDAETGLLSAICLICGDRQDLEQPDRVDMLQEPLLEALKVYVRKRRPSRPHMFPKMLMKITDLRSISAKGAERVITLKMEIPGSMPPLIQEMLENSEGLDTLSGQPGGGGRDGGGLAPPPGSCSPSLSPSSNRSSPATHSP
Aryl hydrocarbon receptor (Homo sapiens), sequence (P35869 whole entry, looked up): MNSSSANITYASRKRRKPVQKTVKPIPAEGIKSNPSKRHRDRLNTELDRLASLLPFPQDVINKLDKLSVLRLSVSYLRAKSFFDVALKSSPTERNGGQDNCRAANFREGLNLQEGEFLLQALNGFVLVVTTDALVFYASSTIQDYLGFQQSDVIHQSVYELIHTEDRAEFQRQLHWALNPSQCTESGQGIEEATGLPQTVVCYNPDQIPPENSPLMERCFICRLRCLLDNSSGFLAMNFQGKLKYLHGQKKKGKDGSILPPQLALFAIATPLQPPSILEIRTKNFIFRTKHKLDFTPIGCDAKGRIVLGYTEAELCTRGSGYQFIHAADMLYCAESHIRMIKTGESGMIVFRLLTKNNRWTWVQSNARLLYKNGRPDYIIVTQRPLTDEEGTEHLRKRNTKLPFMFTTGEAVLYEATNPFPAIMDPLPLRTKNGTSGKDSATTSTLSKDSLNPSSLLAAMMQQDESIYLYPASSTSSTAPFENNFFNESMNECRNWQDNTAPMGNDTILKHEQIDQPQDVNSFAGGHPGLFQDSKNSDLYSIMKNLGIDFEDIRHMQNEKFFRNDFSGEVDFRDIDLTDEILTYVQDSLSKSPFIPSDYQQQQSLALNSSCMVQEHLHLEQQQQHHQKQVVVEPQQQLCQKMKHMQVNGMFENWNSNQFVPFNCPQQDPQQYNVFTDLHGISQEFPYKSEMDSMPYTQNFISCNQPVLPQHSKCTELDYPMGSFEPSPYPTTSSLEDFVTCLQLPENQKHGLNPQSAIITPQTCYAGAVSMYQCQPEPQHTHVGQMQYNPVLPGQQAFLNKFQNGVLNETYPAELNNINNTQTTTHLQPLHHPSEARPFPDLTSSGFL
Hepatocyte nuclear factor 3-beta (Homo sapiens), sequence (Q9Y261 whole entry, looked up): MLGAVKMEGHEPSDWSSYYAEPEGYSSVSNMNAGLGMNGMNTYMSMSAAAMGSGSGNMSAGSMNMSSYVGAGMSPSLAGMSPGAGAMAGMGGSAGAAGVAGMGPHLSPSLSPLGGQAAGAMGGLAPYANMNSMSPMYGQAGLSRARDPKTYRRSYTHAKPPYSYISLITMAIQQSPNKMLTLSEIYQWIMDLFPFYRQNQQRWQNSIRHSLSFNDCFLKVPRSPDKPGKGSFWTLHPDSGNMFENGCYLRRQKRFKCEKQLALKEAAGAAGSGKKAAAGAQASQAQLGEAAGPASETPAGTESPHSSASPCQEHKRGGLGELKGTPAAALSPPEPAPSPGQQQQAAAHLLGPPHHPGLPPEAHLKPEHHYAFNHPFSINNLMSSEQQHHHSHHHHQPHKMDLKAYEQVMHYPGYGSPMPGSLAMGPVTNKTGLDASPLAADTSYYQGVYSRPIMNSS

C=CC(=O)OCCN(CC)CC
active: [1] 26.6 µM | [2] 65.6 µM | [3] 178 µM | [7] 37 µM | [9] 54.4 µM | [17] 44.3 µM
not listed: [18] | [19] | [20]
inactive: all other assays above

O=C1c2ccc(O)c(O)c2C(=O)c2c(O)ccc(O)c21
active: [2] 0.0722 µM | [3] 50 µM | [7] 6.45 µM | [11] 13.6 µM
not listed: [5] | [10]
inactive: all other assays above

CCCCCCCC(OC)OC
not listed: [5] | [10] | [14] | [20]
inactive: all other assays above

OCC(F)(F)C(F)(F)C(F)(F)C(F)(F)C(F)(F)C(F)(F)C(F)(F)C(F)(F)C(F)(F)C(F)(F)C(F)(F)F
active: [11] 72.3 µM
not listed: [5] | [19]
inactive: all other assays above

O=S(=O)(O)c1ccc2cc(O)ccc2c1
not listed: [10] | [11] | [16] | [20]
inactive: all other assays above

CCCCc1oc2ccccc2c1C(=O)c1cc(I)c(OCCN(CC)CC)c(I)c1
active: [1] 18.4 µM | [2] 55.1 µM | [3] 20.2 µM | [4] 130 µM | [8] 89.1 µM | [9] 20.3 µM | [10] 97.7 µM | [20] 141 µM
inactive: [5] | [7] | [11] | [12] | [19] | [13] | [15] | [17]

CC[N+](CC)(CC)Cc1ccccc1
not listed: [18] | [20]
inactive: all other assays above

CC(=O)CC(C)C
not listed: [5] | [11]
inactive: all other assays above

O=C1OC(=O)C(F)(F)C1(F)F
not listed: [18] | [20]
inactive: all other assays above

COCC1CCC(CO)CC1 (stereo not given)
active: [11] 24.4 µM
not listed: [5] | [20]
inactive: all other assays above

C=CC(=O)OCC(CO)(COCC(COC(=O)C=C)(COC(=O)C=C)COC(=O)C=C)COC(=O)C=C
active: [1] 4.59 µM | [6] 11 µM | [18] 19.6 µM | [7] 2.52 µM | [9] 3.04 µM | [10] 16.2 µM | [13] 3.66 µM | [17] 1.29 µM
not listed: [5]
inactive: all other assays above

O=CC(F)(F)C(F)(F)C(F)(F)F
not listed: [5] | [14]
inactive: all other assays above

O=C1C=CC(=O)N1c1cccc(N2C(=O)C=CC2=O)c1
not listed: [18]
inactive: all other assays above

COC(=O)CC(C(C)=O)C(=O)OC (stereo not given)
not listed: [18]
inactive: all other assays above

O=C(c1cc(O)c(O)c(O)c1)c1ccc(O)c(O)c1O
active: [2] 36 µM
not listed: [5] | [10] | [19]
inactive: all other assays above
